Calls of active or inactive are those of the source. Entries that show only a call come without a potency. Calls follow the shape of the dose curve; as a rule, active = well fitted curve in the direction sought with a large enough effect; inconclusive = small, poorly fitted or top-dose-only effect, or another doubt; inactive = no such curve, though single readings can be large; an effect the other way counts as inactive or inconclusive.
Experiment: Cellular Toxicity (caspase-3) SHSY5Y (AID 657)
Conditions: SH-SY5Y caspase-3 activation, DMSO zero, 10 µM staurosporine = 100%; series mostly up to 91.7 µM
How it was run: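 Luminescent Caspase-Glo 3/7 read-out, 1 hr room temperature, follows 16 hours of compound treatment of SH-SY5Y cells at 37 °C. Normalization: DMSO basal, 10 uM staurosporine as 100%; AC50 values from Hill-equation concentration-response fits.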

Question: For `Cc1cc(CC(=O)O)n(C)c1C(=O)c1ccc(Cl)cc1`, which outcome is on record?
Answer: The outcome was “inactive”.

Question: For `C[C@]12C[C@H](O)[C@H]3[C@@H](CCC4=CC(=O)CC[C@@]43C)[C@@H]1CC[C@@H]2C(=O)CO`, which outcome is on record?
Answer: Its outcome is “inactive”.

Question: Which outcome does the source give for `O=C1O[C@H]([C@@H](O)CO)C(O)=C1O` here?
Answer: Its outcome is “inactive”.

Question: With `[Cl][In]([Cl])[Cl]` as the compound, how does the outcome read?
Answer: The outcome was “inactive”.

Question: For `Nc1ccc(S(=O)(=O)Nc2nccs2)cc1`, which outcome is on record?
Answer: Its outcome is “inactive”.

Question: With `NC(=O)c1ncn([C@@H]2O[C@H](CO)[C@@H](O)[C@H]2O)n1` as the compound, how does the outcome read?
Answer: Its outcome is “inactive”.

Question: Which outcome does the source give for `NC(=O)N/N=C/c1ccc([N+](=O)[O-])o1` here?
Answer: Its outcome is “inactive”.

Question: Which outcome does the source give for `CCCCCCCCCCCCOS(=O)(=O)O` here?
Answer: Its outcome is “inactive”.

Question: Which outcome does the source give for `NCCNCCNCCNCCN` here?
Answer: The outcome was “inactive”.

Question: Which outcome does the source give for `NCCNCCNCCN` here?
Answer: The outcome was “inactive”.

Question: Which outcome does the source give for `COc1ccccc1O` here?
Answer: Its outcome is “inactive”.

Question: With `CCCCOC(=O)c1ccc(O)cc1` as the compound, how does the outcome read?
Answer: The outcome was “inactive”.

Question: With `Cc1cc2nc3c(=O)[nH]c(=O)nc-3n(C[C@H](O)[C@H](O)[C@H](O)CO)c2cc1C` as the compound, how does the outcome read?
Answer: The outcome was “inactive”.

Question: For `CC12CCC(CC1)C(C)(C)O2`, which outcome is on record?
Answer: Its outcome is “inactive”.

Question: Which outcome does the source give for `CC1(C)[C@@H]2CC[C@@]1(C)C(=O)C2` here?
Answer: Its outcome is “inactive”.

Question: With `Oc1cccc(O)c1` as the compound, how does the outcome read?
Answer: The outcome was “inactive”.

Experiment: Cellular Toxicity (caspase-3) BJ (AID 658)
Conditions: BJ fibroblasts, luminescence, normalized: DMSO 0%, staurosporine 100%; series mostly up to 91.7 µM
How it was run: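 Caspase-Glo 3/7 luminescence, read 1 hr after reagent at room temperature, in normal BJ fibroblasts exposed 16 hours at 37 °C. AC50 values from Hill-equation concentration-response, scaled between DMSO basal and 10 uM staurosporine as 100%.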

Question: For `Cc1cc(CC(=O)O)n(C)c1C(=O)c1ccc(Cl)cc1`, which outcome is on record?
Answer: The outcome was “inactive”.

Question: Which outcome does the source give for `C[C@]12C[C@H](O)[C@H]3[C@@H](CCC4=CC(=O)CC[C@@]43C)[C@@H]1CC[C@@H]2C(=O)CO` here?
Answer: Its outcome is “inactive”.

Question: Which outcome does the source give for `COC(=O)C1=C(C)NC(C)=C(C(=O)OC)C1c1ccccc1[N+](=O)[O-]` here?
Answer: The outcome was “inactive”.

Question: With `O=C1O[C@H]([C@@H](O)CO)C(O)=C1O` as the compound, how does the outcome read?
Answer: Its outcome is “inactive”.

Question: With `[Cl][In]([Cl])[Cl]` as the compound, how does the outcome read?
Answer: Its outcome is “inactive”.

Question: Which outcome does the source give for `Nc1ccc(S(=O)(=O)Nc2nccs2)cc1` here?
Answer: The outcome was “inactive”.

Question: Which outcome does the source give for `NC(=O)c1ncn([C@@H]2O[C@H](CO)[C@@H](O)[C@H]2O)n1` here?
Answer: The outcome was “inactive”.

Question: For `NC(=O)N/N=C/c1ccc([N+](=O)[O-])o1`, which outcome is on record?
Answer: Its outcome is “inactive”.

Question: Which outcome does the source give for `CCCCCCCCCCCCOS(=O)(=O)O` here?
Answer: The outcome was “inactive”.

Question: Which outcome does the source give for `NCCNCCNCCNCCN` here?
Answer: Its outcome is “inactive”.

Question: Which outcome does the source give for `NCCNCCNCCN` here?
Answer: Its outcome is “inactive”.

Question: With `COc1ccccc1O` as the compound, how does the outcome read?
Answer: The outcome was “inactive”.

Question: For `CCCCOC(=O)c1ccc(O)cc1`, which outcome is on record?
Answer: Its outcome is “inactive”.

Question: For `Cc1cc2nc3c(=O)[nH]c(=O)nc-3n(C[C@H](O)[C@H](O)[C@H](O)CO)c2cc1C`, which outcome is on record?
Answer: The outcome was “inactive”.

Question: For `CC12CCC(CC1)C(C)(C)O2`, which outcome is on record?
Answer: The outcome was “inactive”.

Question: Which outcome does the source give for `CC1(C)[C@@H]2CC[C@@]1(C)C(=O)C2` here?
Answer: Its outcome is “inactive”.

Question: For `Oc1cccc(O)c1`, which outcome is on record?
Answer: Its outcome is “inactive”.

Experiment: Cellular Toxicity (caspase-3) MRC-5 (AID 659)
Conditions: MRC-5 cells, luminescence; Potency: caspase-3 activation; series mostly up to 91.7 µM
How it was run: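 Luminescent Caspase-Glo 3/7 read-out (1 h, room temperature) after a 16 h, 37 °C compound exposure of MRC-5 lung fibroblasts at 1500 cells/well. Concentration-response AC50 from Hill equation; 0% DMSO, 100% 10 uM staurosporine.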

Question: For `Cc1cc(CC(=O)O)n(C)c1C(=O)c1ccc(Cl)cc1`, which Potency is on record?
Answer: Its Potency is “inactive”.

Question: For `C[C@]12C[C@H](O)[C@H]3[C@@H](CCC4=CC(=O)CC[C@@]43C)[C@@H]1CC[C@@H]2C(=O)CO`, which Potency is on record?
Answer: Its Potency is “inactive”.

Question: Which Potency does the source give for `COC(=O)C1=C(C)NC(C)=C(C(=O)OC)C1c1ccccc1[N+](=O)[O-]` here?
Answer: Its Potency is “inactive”.

Question: For `O=C1O[C@H]([C@@H](O)CO)C(O)=C1O`, which Potency is on record?
Answer: Its Potency is “inactive”.

Question: Which Potency does the source give for `[Cl][In]([Cl])[Cl]` here?
Answer: The Potency was “inactive”.

Question: Which Potency does the source give for `Nc1ccc(S(=O)(=O)Nc2nccs2)cc1` here?
Answer: The Potency was “inactive”.

Question: For `NC(=O)c1ncn([C@@H]2O[C@H](CO)[C@@H](O)[C@H]2O)n1`, which Potency is on record?
Answer: Its Potency is “inactive”.

Question: Which Potency does the source give for `NC(=O)N/N=C/c1ccc([N+](=O)[O-])o1` here?
Answer: Its Potency is “inactive”.

Question: Which Potency does the source give for `CCCCCCCCCCCCOS(=O)(=O)O` here?
Answer: The Potency was “inactive”.

Question: For `NCCNCCNCCNCCN`, which Potency is on record?
Answer: Its Potency is “inactive”.

Question: Which Potency does the source give for `NCCNCCNCCN` here?
Answer: Its Potency is “inactive”.

Question: For `COc1ccccc1O`, which Potency is on record?
Answer: Its Potency is “inactive”.

Question: For `CCCCOC(=O)c1ccc(O)cc1`, which Potency is on record?
Answer: Its Potency is “inactive”.

Question: For `Cc1cc2nc3c(=O)[nH]c(=O)nc-3n(C[C@H](O)[C@H](O)[C@H](O)CO)c2cc1C`, which Potency is on record?
Answer: The Potency was “inactive”.

Question: For `CC12CCC(CC1)C(C)(C)O2`, which Potency is on record?
Answer: The Potency was “inactive”.

Question: For `CC1(C)[C@@H]2CC[C@@]1(C)C(=O)C2`, which Potency is on record?
Answer: The Potency was “inactive”.

Question: With `Oc1cccc(O)c1` as the compound, how does the Potency read?
Answer: The Potency was “inactive”.

Experiment: Cellular Toxicity (caspase-3) Mesangial (AID 660);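 also: combined caspase 3 and 7 activity read by Caspase-Glo luminescence; cells exposed to compound for 16 h before the caspase read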
Conditions: mesangial cells, normalized: DMSO 0%, 100 µM tamoxifen 100%; series mostly up to 91.7 µM
How it was run: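 AC50 values come from Hill-equation fits of caspase 3/7 activation, measured as Caspase-Glo luminescence in human glomerular mesangial cells exposed to compound for 16 h at 37 °C; 100% set by 100 uM tamoxifen.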

Question: With `Cc1cc(CC(=O)O)n(C)c1C(=O)c1ccc(Cl)cc1` as the compound, how does the outcome read?
Answer: The outcome was “inactive”.

Question: With `C[C@]12C[C@H](O)[C@H]3[C@@H](CCC4=CC(=O)CC[C@@]43C)[C@@H]1CC[C@@H]2C(=O)CO` as the compound, how does the outcome read?
Answer: The outcome was “inactive”.

Question: For `COC(=O)C1=C(C)NC(C)=C(C(=O)OC)C1c1ccccc1[N+](=O)[O-]`, which outcome is on record?
Answer: The outcome was “inactive”.

Question: Which outcome does the source give for `O=C1O[C@H]([C@@H](O)CO)C(O)=C1O` here?
Answer: The outcome was “inactive”.

Question: For `[Cl][In]([Cl])[Cl]`, which outcome is on record?
Answer: The outcome was “inactive”.

Question: For `Nc1ccc(S(=O)(=O)Nc2nccs2)cc1`, which outcome is on record?
Answer: Its outcome is “inactive”.

Question: With `NC(=O)c1ncn([C@@H]2O[C@H](CO)[C@@H](O)[C@H]2O)n1` as the compound, how does the outcome read?
Answer: Its outcome is “inactive”.

Question: With `NC(=O)N/N=C/c1ccc([N+](=O)[O-])o1` as the compound, how does the outcome read?
Answer: The outcome was “inactive”.

Question: With `CCCCCCCCCCCCOS(=O)(=O)O` as the compound, how does the outcome read?
Answer: The outcome was “inactive”.

Question: Which outcome does the source give for `NCCNCCNCCNCCN` here?
Answer: Its outcome is “inactive”.

Question: For `NCCNCCNCCN`, which outcome is on record?
Answer: Its outcome is “inactive”.

Question: For `COc1ccccc1O`, which outcome is on record?
Answer: Its outcome is “inactive”.

Question: With `CCCCOC(=O)c1ccc(O)cc1` as the compound, how does the outcome read?
Answer: Its outcome is “inactive”.

Question: Which outcome does the source give for `Cc1cc2nc3c(=O)[nH]c(=O)nc-3n(C[C@H](O)[C@H](O)[C@H](O)CO)c2cc1C` here?
Answer: The outcome was “inactive”.

Question: Which outcome does the source give for `CC12CCC(CC1)C(C)(C)O2` here?
Answer: Its outcome is “inactive”.

Question: Which outcome does the source give for `CC1(C)[C@@H]2CC[C@@]1(C)C(=O)C2` here?
Answer: Its outcome is “inactive”.

Question: Which outcome does the source give for `Oc1cccc(O)c1` here?
Answer: Its outcome is “inactive”.

Experiment: Cellular Toxicity (caspase-3) SK-N-SH (AID 661)
Conditions: SK-N-SH caspase-3 activation, qHTS, DMSO as zero, staurosporine as full; series mostly up to 91.7 µM
How it was run: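 Apoptosis readout in SK-N-SH neuroblastoma: Caspase-Glo 3/7 luminescence following 16 hr treatment in complete culture medium. Normalization used DMSO and 10 uM staurosporine controls.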

Question: Which outcome does the source give for `Cc1cc(CC(=O)O)n(C)c1C(=O)c1ccc(Cl)cc1` here?
Answer: Its outcome is “inactive”.

Question: Which outcome does the source give for `C[C@]12C[C@H](O)[C@H]3[C@@H](CCC4=CC(=O)CC[C@@]43C)[C@@H]1CC[C@@H]2C(=O)CO` here?
Answer: Its outcome is “inactive”.

Question: For `COC(=O)C1=C(C)NC(C)=C(C(=O)OC)C1c1ccccc1[N+](=O)[O-]`, which outcome is on record?
Answer: The outcome was “inactive”.

Question: For `O=C1O[C@H]([C@@H](O)CO)C(O)=C1O`, which outcome is on record?
Answer: The outcome was “inactive”.

Question: With `[Cl][In]([Cl])[Cl]` as the compound, how does the outcome read?
Answer: Its outcome is “inactive”.

Question: For `Nc1ccc(S(=O)(=O)Nc2nccs2)cc1`, which outcome is on record?
Answer: Its outcome is “inactive”.

Question: Which outcome does the source give for `NC(=O)c1ncn([C@@H]2O[C@H](CO)[C@@H](O)[C@H]2O)n1` here?
Answer: The outcome was “inactive”.

Question: Which outcome does the source give for `NC(=O)N/N=C/c1ccc([N+](=O)[O-])o1` here?
Answer: Its outcome is “inactive”.

Question: For `CCCCCCCCCCCCOS(=O)(=O)O`, which outcome is on record?
Answer: Its outcome is “inactive”.

Question: Which outcome does the source give for `NCCNCCNCCNCCN` here?
Answer: Its outcome is “inactive”.

Question: Which outcome does the source give for `NCCNCCNCCN` here?
Answer: The outcome was “inactive”.

Question: With `COc1ccccc1O` as the compound, how does the outcome read?
Answer: The outcome was “inactive”.

Question: For `CCCCOC(=O)c1ccc(O)cc1`, which outcome is on record?
Answer: Its outcome is “inactive”.

Question: Which outcome does the source give for `Cc1cc2nc3c(=O)[nH]c(=O)nc-3n(C[C@H](O)[C@H](O)[C@H](O)CO)c2cc1C` here?
Answer: The outcome was “inactive”.

Question: Which outcome does the source give for `CC12CCC(CC1)C(C)(C)O2` here?
Answer: The outcome was “inactive”.

Question: Which outcome does the source give for `CC1(C)[C@@H]2CC[C@@]1(C)C(=O)C2` here?
Answer: Its outcome is “inactive”.

Question: With `Oc1cccc(O)c1` as the compound, how does the outcome read?
Answer: The outcome was “inactive”.

Reference: PubChem BioAssay (NCATS)
